# Methyltransferases = Primary Screen for Target Class Profiling of Small Molecule Inhibitors of Methyltransferases; purified enzyme, MTase-Glo SAH luminescence; hits give low values; actives 3.9% (n = 25,000); calls only at 40 µM; call rule not given here
#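 Each enzyme was reacted with SAM and its substrate, with compounds tested once at 40 uM; SAH formed was read by MTase-Glo luminescence.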
# MTase-Glo ctr = counter-screen for methyltransferase inhibitors: coupling enzymes without methyltransferase; actives 6% (n = 180); MTase-Glo coupled enzymes, SAH conversion luminescence, no MTase; Potency, µM (doses to about 57.3 µM), for inactives: at the highest dose activity change, negative = inhibition, hits mostly inhibitors; shares compounds with Methyltransferases; AID 1745851; active means well fitted inhibition curve with a large enough effect; further: potency means the concentration at half of the fitted maximal effect
# Numbers without * were called inactive; i = inactive; + = active, no number; [ ] = another dose, or the depositor's remark. Many of the other results were omitted from the sample, so hits are more common in it than they were. On the % scale 0 is the no-effect control and ±100 the full control effect.
SMILES,Methyltransferases,others
O=C(NCc1ccccn1)C1CCN(c2cc(C3CC(O)C3)ncn2)CC1 (centres undefined),i,
CC(C)CNC(=O)c1ccc2c(=O)n(CC(C)C)c3nn(Cc4ccccc4F)c(=O)n3c2c1,i,
COc1ccc(NC(=O)C(C)(C)Oc2nn(CC3CC3)c3ccc(CN4CCCC4)cc23)cc1,+,MTase-Glo ctr=5%
Cc1ccc(C)c(N2CCN(C(=O)c3cc4n(n3)CC(C)(C(=O)NCCC(C)C)N(C)C4=O)CC2)c1 (centres undefined),i,
O=C(C1CC2(CCNCC2)CN1)N1CCC(c2nc3ccccc3[nH]2)CC1 (centres undefined),i,
CCOc1c(CN(C)C(=O)Cn2cccc(OC)c2=O)cccc1OC,+,MTase-Glo ctr=-6%
O=C(NCCc1nc2cccnc2n1-c1ccccc1)c1cccnc1,i,
CCCn1c(=O)c2ccc(C(=O)NC(C)C)cc2n2c(SCC(=O)NC(C)(C)C)nnc12,i,
CCOc1ccccc1CN1C(=O)c2nc3ccccc3n2CC1(C)C(=O)NC1CCCCCC1 (centres undefined),i,
C#Cc1cccc(Nc2nc3cc(C(=O)O)ccc3c3cncnc23)c1,i,
Cc1cccc(C(=O)N2CC[C@H]3C(=O)NCCCCCCN(Cc4ccncc4)[C@@H]3C2)c1,i,
CCCn1c(=O)c2ccccc2n2c(=O)n(CC(=O)Nc3ccc(F)cc3)nc12,i,
O=C(/C=C/c1ccc(O)cc1)OC[C@H]1O[C@@H](O/C(=C\c2ccccc2)C(=O)O)[C@H](O)[C@@H](O)[C@@H]1O,i,
O=C(Nc1ccc2c(c1)OCCO2)N1CC(c2nc(CCOCC3CC3)no2)C1,i,
CCc1ccccc1NC(=O)Cn1nc2n(C(C)C)c(=O)c3ccc(C(=O)NC(C)CC)cc3n2c1=O (centres undefined),i,
Cc1cc(F)ccc1NC(=O)c1cc2n(n1)CC(C)(C(=O)NC1CCCCC1)N(C)C2=O (centres undefined),i,
CCCSCCCN1C(=O)c2cc3oc(C)cc3n2CC1(C)C(=O)NC1CCCCCCC1 (centres undefined),i,
COc1cc2c(cc1O)CC(O)(CO)C(CO)C2c1ccc(OC2OC(CO)C(O)C(O)C2O)c(OC)c1 (centres undefined),i,
CC1(C(=O)NC2CCCCCC2)Cn2c(ccc2-c2ccco2)C(=O)N1C1CCCCCC1 (centres undefined),i,
COc1ccc(Cn2c(=O)c3ccccc3n3c(-c4cc(Br)cs4)nnc23)cc1,i,
CCCSCCCN1C(=O)c2nc3ccccc3n2CC1(C)C(=O)NC1CCCCC1 (centres undefined),i,
Cc1ccc(-c2ccc(N)nc2)c2cccnc12,+,MTase-Glo ctr=-6%
CCOC(=O)C1CCN(C(=O)c2ccc3nccn3c2)CC1,i,
FC(F)(F)c1cccc(-c2nccn3c(C4CN(Cc5ccc6cn[nH]c6c5)C4)ncc23)c1,+,MTase-Glo ctr=-6%
CCc1ccccc1N1C(=O)c2cc3ccccc3n2CC1(C)C(=O)NCc1ccccc1OC (centres undefined),i,
SMILES,Methyltransferases,others
COc1ccc(OC)c(CN2CCNc3cc(-c4ccnc(C)c4)ncc3C2)c1,+,MTase-Glo ctr=4%[85.7 µM]
Cn1ccc2c(C(=O)NCCc3cnc[nH]3)nc(-c3ccc(N4CCOCC4)cc3)cc21,+,MTase-Glo ctr=2%[85.7 µM]
CCOc1ccc(CN2C(=O)c3cc(-c4ccco4)nn3CC2(C)C(=O)NC2CCCCCC2)cc1 (centres undefined),i,
CC(C)n1c(=O)sc2cc(NS(=O)(=O)c3ccc4c(c3)n(C)c(=O)n4C)ccc21,i,
C/C=C1/[C@H](O[C@@H]2O[C@H](CO)[C@@H](O)[C@H](O)[C@H]2O)OC=C(C(=O)OC)[C@H]1CC(=O)O[C@@H]1O[C@H](CO)[C@@H](O)[C@H](O)[C@H]1O,i,
CCNc1nccc(N2CCC(CC(=O)N3CCN(c4ccccc4F)CC3)CC2)n1,+,MTase-Glo ctr=3%
CC(CNC(=O)CCc1nnc2ccc(NCCCN3CCCC3=O)nn12)c1ccccc1 (centres undefined),i,
CCCn1c(=O)c2ccc(C(=O)NC(C)CC)cc2n2c(=O)n(Cc3c(F)cccc3Cl)nc12 (centres undefined),i,
CC(CCc1ccccc1)NCC(O)c1ccc(O)c(C(N)=O)c1 (centres undefined),i,
C=C1CC2OC(=O)C(=C)C2C(OC(=O)/C(C)=C\C)CC2(C)OC1=CC2=O (centres undefined),i,
COC(=O)[C@@H]1Cc2ncn(Cc3ccc(Cl)cc3)c2CN1CCCc1ccccc1,+,MTase-Glo ctr=11µM*
Cc1ccc(Nc2ccn3c(=O)n(CC(=O)Nc4cc(F)ccc4F)nc3n2)cc1,i,
CCn1c(CO)nnc1C1CC(NC(=O)c2oc3cc(OC)ccc3c2C)C1 (centres undefined),i,
Cc1ccc(CNC(=O)C2(C)Cn3cnc(C(=O)Nc4ccc(Cl)cc4F)c3C(=O)N2C2CC2)cc1 (centres undefined),i,
CCCN1C(=O)c2c(C(=O)NCc3ccc(OC)cc3)ncn2CC1(C)C(=O)NCc1ccc(F)cc1 (centres undefined),i,
CC(C)CCNC(=O)C1(C)Cn2nc(C(=O)NCc3ccccc3)cc2C(=O)N1C (centres undefined),i,
Cc1ccc(C)c(Cn2nc3n(C(C)C)c(=O)c4ccc(C(=O)NC(C)C)cc4n3c2=O)c1,i,
Cc1cnc(-c2cccnc2)n1C1CCCN(CC2CCCCC2)C1 (centres undefined),i,
CCCCNc1ccc(-c2ccc(CN3CCOCC3)cn2)c(NC2CCC(O)CC2)c1 (centres undefined),i,
COc1ccc(CCN2C(=O)c3cc4sccc4n3CC2(C)C(=O)NC2CCCCC2)cc1OC (centres undefined),i,
COc1ccc(N2CCN(C(=O)c3ccc(Nc4nc5ccccc5n5nnnc45)cc3)CC2)cc1,i,
